# Experimental data reported in paper PMC11006913.
# Experiments:
# Assay in all cases: PBM; 200 nM protein, PBS
# Conditions in all cases: dsDNA, one strand shown
# [1] = biological target: HOXD13 (Homo sapiens, UniProt P35453 263-343, T313R)
# [2] = biological target: HOXD13 (Homo sapiens, UniProt P35453 263-343)
# [3] = biological target: HOXD13 (Homo sapiens, UniProt P35453 263-343, T313A)
# [4] = biological target: T1, SIX6 (Homo sapiens, UniProt O95475 114-200, T165A)
# T1 sequence: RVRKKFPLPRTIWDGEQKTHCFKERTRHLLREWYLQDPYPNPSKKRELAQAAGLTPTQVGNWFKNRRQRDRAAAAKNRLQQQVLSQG
# [5] = biological target: T2, NKX2-6 (Homo sapiens, UniProt A6NCS4 118-204)
# T2 sequence: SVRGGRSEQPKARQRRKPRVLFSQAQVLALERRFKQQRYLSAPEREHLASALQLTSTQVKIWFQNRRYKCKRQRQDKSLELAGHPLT
# [6] = biological target: HOXC9 (Homo sapiens, UniProt P31274 178-260, R222W)
# HOXC9, sequence (P31274 178-260 R222W): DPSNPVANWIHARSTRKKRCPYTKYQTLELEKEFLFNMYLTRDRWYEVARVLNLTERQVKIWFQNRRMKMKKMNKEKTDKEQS
# HOXD13 (Homo sapiens, UniProt P35453 263-343, T313A), sequence (P35453 263-343 T313A): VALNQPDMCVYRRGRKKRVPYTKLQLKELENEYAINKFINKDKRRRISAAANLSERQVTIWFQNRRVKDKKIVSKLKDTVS
# HOXD13 (Homo sapiens, UniProt P35453 263-343), sequence (P35453 263-343): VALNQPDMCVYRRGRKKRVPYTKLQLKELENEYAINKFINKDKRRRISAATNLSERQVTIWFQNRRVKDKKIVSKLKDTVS
# HOXD13 (Homo sapiens, UniProt P35453 263-343, T313R), sequence (P35453 263-343 T313R): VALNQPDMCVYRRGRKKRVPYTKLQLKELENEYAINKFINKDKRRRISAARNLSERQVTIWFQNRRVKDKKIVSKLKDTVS
sequence,measurement,setting,value
CTAGTAAA,binding signal,[1],"10.8 upbm affinity estimate (log intensity, higher = more binding, comparable within an allelic series)"
same,binding signal,[2],"11.9 upbm affinity estimate (log intensity, higher = more binding, comparable within an allelic series)"
same,binding signal,[3],"11.8 upbm affinity estimate (log intensity, higher = more binding, comparable within an allelic series)"
GTTGTAAA,binding signal,[1],"10.6 upbm affinity estimate (log intensity, higher = more binding, comparable within an allelic series)"
same,binding signal,[2],"11.8 upbm affinity estimate (log intensity, higher = more binding, comparable within an allelic series)"
same,binding signal,[3],"11.7 upbm affinity estimate (log intensity, higher = more binding, comparable within an allelic series)"
CATATAAA,binding signal,[1],"10.9 upbm affinity estimate (log intensity, higher = more binding, comparable within an allelic series)"
same,binding signal,[2],"12.1 upbm affinity estimate (log intensity, higher = more binding, comparable within an allelic series)"
same,binding signal,[3],"11.9 upbm affinity estimate (log intensity, higher = more binding, comparable within an allelic series)"
CCAGTCCG,binding signal,[1],"9.56 upbm affinity estimate (log intensity, higher = more binding, comparable within an allelic series)"
same,binding signal,[2],"9.53 upbm affinity estimate (log intensity, higher = more binding, comparable within an allelic series)"
same,binding signal,[3],"9.68 upbm affinity estimate (log intensity, higher = more binding, comparable within an allelic series)"
TCGGCCCA,binding signal,[1],"9.58 upbm affinity estimate (log intensity, higher = more binding, comparable within an allelic series)"
same,binding signal,[2],"9.62 upbm affinity estimate (log intensity, higher = more binding, comparable within an allelic series)"
same,binding signal,[3],"9.55 upbm affinity estimate (log intensity, higher = more binding, comparable within an allelic series)"
ACTGACAC,binding signal,[4],"10.4 upbm affinity estimate (log intensity, higher = more binding, comparable within an allelic series)"
GGTGTCGA,binding signal,[4],"10.5 upbm affinity estimate (log intensity, higher = more binding, comparable within an allelic series)"
CCTATAAA,binding signal,[1],"11.1 upbm affinity estimate (log intensity, higher = more binding, comparable within an allelic series)"
same,binding signal,[2],"12.3 upbm affinity estimate (log intensity, higher = more binding, comparable within an allelic series)"
same,binding signal,[3],"12.1 upbm affinity estimate (log intensity, higher = more binding, comparable within an allelic series)"
AATTACGC,binding signal,[5],"11.3 upbm affinity estimate (log intensity, higher = more binding, comparable within an allelic series)"
GACACCGA,binding signal,[4],"10.4 upbm affinity estimate (log intensity, higher = more binding, comparable within an allelic series)"
AGTGTCAC,binding signal,[4],"10.4 upbm affinity estimate (log intensity, higher = more binding, comparable within an allelic series)"
GATTATGA,binding signal,[5],"11.2 upbm affinity estimate (log intensity, higher = more binding, comparable within an allelic series)"
CAATTCAA,binding signal,[5],"11.8 upbm affinity estimate (log intensity, higher = more binding, comparable within an allelic series)"
CTTGACAC,binding signal,[4],"10.3 upbm affinity estimate (log intensity, higher = more binding, comparable within an allelic series)"
CTTTACGA,binding signal,[1],"10.5 upbm affinity estimate (log intensity, higher = more binding, comparable within an allelic series)"
same,binding signal,[2],"11.8 upbm affinity estimate (log intensity, higher = more binding, comparable within an allelic series)"
same,binding signal,[3],"11.5 upbm affinity estimate (log intensity, higher = more binding, comparable within an allelic series)"
GGGTGTAA,binding signal,[4],"10.4 upbm affinity estimate (log intensity, higher = more binding, comparable within an allelic series)"
CCGGCCCA,binding signal,[1],"9.49 upbm affinity estimate (log intensity, higher = more binding, comparable within an allelic series)"
same,binding signal,[2],"9.55 upbm affinity estimate (log intensity, higher = more binding, comparable within an allelic series)"
same,binding signal,[3],"9.54 upbm affinity estimate (log intensity, higher = more binding, comparable within an allelic series)"
CGCGATGC,binding signal,[1],"9.5 upbm affinity estimate (log intensity, higher = more binding, comparable within an allelic series)"
same,binding signal,[2],"9.5 upbm affinity estimate (log intensity, higher = more binding, comparable within an allelic series)"
same,binding signal,[3],"9.65 upbm affinity estimate (log intensity, higher = more binding, comparable within an allelic series)"
GTACTAGA,binding signal,[5],"12.1 upbm affinity estimate (log intensity, higher = more binding, comparable within an allelic series)"
AAGGTGTC,binding signal,[4],"10.5 upbm affinity estimate (log intensity, higher = more binding, comparable within an allelic series)"
TAGTGTCA,binding signal,[4],"10.4 upbm affinity estimate (log intensity, higher = more binding, comparable within an allelic series)"
AGGGTGTC,binding signal,[4],"10.5 upbm affinity estimate (log intensity, higher = more binding, comparable within an allelic series)"
CGTAATAA,binding signal,[5],"11 upbm affinity estimate (log intensity, higher = more binding, comparable within an allelic series)"
AGTGTCAA,binding signal,[4],"10.3 upbm affinity estimate (log intensity, higher = more binding, comparable within an allelic series)"
ATATAAAT,binding signal,[1],"10.8 upbm affinity estimate (log intensity, higher = more binding, comparable within an allelic series)"
same,binding signal,[3],"11.6 upbm affinity estimate (log intensity, higher = more binding, comparable within an allelic series)"
same,binding signal,[6],"11 upbm affinity estimate (log intensity, higher = more binding, comparable within an allelic series)"
GACACCAA,binding signal,[4],"10.5 upbm affinity estimate (log intensity, higher = more binding, comparable within an allelic series)"
GTGTCATA,binding signal,[4],"10.8 upbm affinity estimate (log intensity, higher = more binding, comparable within an allelic series)"
GGTGTAGA,binding signal,[4],"10.3 upbm affinity estimate (log intensity, higher = more binding, comparable within an allelic series)"
CTAAGTTA,binding signal,[5],"11.2 upbm affinity estimate (log intensity, higher = more binding, comparable within an allelic series)"
GTGTCAAA,binding signal,[4],"10.3 upbm affinity estimate (log intensity, higher = more binding, comparable within an allelic series)"
TAATATAA,binding signal,[1],"10.8 upbm affinity estimate (log intensity, higher = more binding, comparable within an allelic series)"
same,binding signal,[3],"11.6 upbm affinity estimate (log intensity, higher = more binding, comparable within an allelic series)"
same,binding signal,[6],"11 upbm affinity estimate (log intensity, higher = more binding, comparable within an allelic series)"
ATTTTATA,binding signal,[1],"10.9 upbm affinity estimate (log intensity, higher = more binding, comparable within an allelic series)"
same,binding signal,[2],"11.8 upbm affinity estimate (log intensity, higher = more binding, comparable within an allelic series)"
same,binding signal,[3],"11.9 upbm affinity estimate (log intensity, higher = more binding, comparable within an allelic series)"
same,binding signal,[6],"11.1 upbm affinity estimate (log intensity, higher = more binding, comparable within an allelic series)"
TCTATAAA,binding signal,[1],"11 upbm affinity estimate (log intensity, higher = more binding, comparable within an allelic series)"
same,binding signal,[2],"12.2 upbm affinity estimate (log intensity, higher = more binding, comparable within an allelic series)"
same,binding signal,[3],"11.9 upbm affinity estimate (log intensity, higher = more binding, comparable within an allelic series)"
same,binding signal,[6],"11 upbm affinity estimate (log intensity, higher = more binding, comparable within an allelic series)"
GAGTGTCA,binding signal,[4],"10.3 upbm affinity estimate (log intensity, higher = more binding, comparable within an allelic series)"
ACTTGTTC,binding signal,[5],"11.7 upbm affinity estimate (log intensity, higher = more binding, comparable within an allelic series)"
AGTGCTAA,binding signal,[5],"12 upbm affinity estimate (log intensity, higher = more binding, comparable within an allelic series)"
GTGTCACA,binding signal,[4],"10.7 upbm affinity estimate (log intensity, higher = more binding, comparable within an allelic series)"
AACACTCC,binding signal,[5],"11.3 upbm affinity estimate (log intensity, higher = more binding, comparable within an allelic series)"
AAGGTGTA,binding signal,[4],"10.1 upbm affinity estimate (log intensity, higher = more binding, comparable within an allelic series)"
CCAGTAAA,binding signal,[1],"10.4 upbm affinity estimate (log intensity, higher = more binding, comparable within an allelic series)"
same,binding signal,[2],"11.5 upbm affinity estimate (log intensity, higher = more binding, comparable within an allelic series)"
same,binding signal,[3],"11.2 upbm affinity estimate (log intensity, higher = more binding, comparable within an allelic series)"
CGACACCG,binding signal,[4],"10.2 upbm affinity estimate (log intensity, higher = more binding, comparable within an allelic series)"
CGGGTGTC,binding signal,[4],"10.4 upbm affinity estimate (log intensity, higher = more binding, comparable within an allelic series)"
GGTGTAAA,binding signal,[4],"10.4 upbm affinity estimate (log intensity, higher = more binding, comparable within an allelic series)"
ATTGACAC,binding signal,[4],"10.5 upbm affinity estimate (log intensity, higher = more binding, comparable within an allelic series)"
